Hit rate of the full screen: of about 5,500 compounds, about 2,000 (36%) were called active. Inconclusive results (about 18%) are left out. Cut-off read from the data, not from the text of the source: active = normalized growth mostly below about 0.91 (no sharp cut-off); inconclusive = no clear call, values can overlap the other calls; inactive = mostly above about 0.92. The list shows a part of the results.
Test: chemical genetic growth profiling, strain panel (AID 1159580);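 note: tested at 20 µM; growth read once vehicle control cultures reached saturation at 30 °C; 1 = growth at the plate median or of vehicle wells; lower values mean less growth of the strain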
Conditions: S. cerevisiae deletion strains, growth OD

Measured: normalized growth

CNCCC(Oc1ccccc1C)c1ccccc1 (configuration not stated)
inactive: locus YAL040C, strain CLN3, hits give low values 0.978 | locus YCL061C, strain MRC1 (second series), hits give low values 0.995 | locus YDR150W, strain NUM1, hits give low values 0.994 | locus YDR363W, strain ESC2, hits give low values 0.968 | locus YER002W, strain NOP16, hits give low values 0.995 | locus YMR263W, strain SAP30, hits give low values 0.982 | locus YMR307W, strain GAS1, hits give low values 0.971 | locus YNL128W, strain TEP1, hits give low values 1.05 | locus YNL153C, strain GIM3, hits give low values 0.984 | locus YNL175C, strain NOP13, hits give low values 1.04 | locus YNL197C, strain WHI3, hits give low values 1.02 | locus YNL224C, strain SQS1, hits give low values 1.08 | locus YNL322C, strain KRE1, hits give low values 0.96 | locus YOR083W, strain WHI5 (second series), hits give low values 1 | locus YPL055C, strain LGE1, hits give low values 0.984 | locus YPL241C, strain CIN2, hits give low values 1

C/C(=N/NC(N)=S)c1csc(-c2ccccc2)n1
active: locus YHR030C, strain SLT2, hits give low values 1.46 [resistant]
inactive: locus YAR019C, strain CDC15, hits give low values 0.917 | locus YBL105C, strain PKC1, hits give low values 0.947 | locus YBR135W, strain CKS1, hits give low values 0.948 | locus YBR136W, strain MEC1, hits give low values 0.941 | locus YBR160W, strain CDC28, hits give low values 0.942 | locus YDL017W, strain CDC7, hits give low values 0.962 | locus YDL028C, strain MPS1, hits give low values 0.948 | locus YDL101C, strain DUN1, hits give low values 0.931 | locus YDL108W, strain KIN28, hits give low values 0.942 | locus YDL132W, strain cdc53, hits give low values 0.942 | locus YDL214C, strain PRR2, hits give low values 0.834 | locus YDR052C, strain DBF4, hits give low values 0.944 | locus YDR054C, strain cdc34, hits give low values 0.898 | locus YDR226W, strain ADK1, hits give low values 0.961 | locus YDR477W, strain SNF1, hits give low values 0.816 | locus YER123W, strain YCK3, hits give low values 0.698 | locus YER133W, strain GLC7, hits give low values 0.791 | locus YFL009W, strain cdc4, hits give low values 0.913 | locus YFL029C, strain CAK1, hits give low values 0.935 | locus YFR003C, strain YPI1, hits give low values 0.948 | locus YFR019W, strain FAB1, hits give low values 0.895 | locus YFR028C, strain CDC14, hits give low values 0.936 | locus YGR040W, strain KSS1, hits give low values 0.823 | locus YGR052W, strain FMP48, hits give low values 0.96 | locus YGR092W, strain DBF2, hits give low values 0.545 | locus YHR079C, strain IRE1, hits give low values 0.663 | locus YHR082C, strain KSP1, hits give low values 1.19 | locus YHR205W, strain SCH9, hits give low values 0.978 | locus YIL147C, strain SLN1, hits give low values 0.937 | locus YJL095W, strain BCK1, hits give low values 0.993 | locus YJL128C, strain PBS2, hits give low values 1.02 | locus YJL157C, strain FAR1, hits give low values 0.802 | locus YJR016C, strain ILV3, hits give low values 0.935 | locus YJR066W, strain TOR1 (second series), hits give low values 0.625 | locus YJR066W, strain TOR1, hits give low values 1.01 | locus YKL048C, strain ELM1, hits give low values 0.948 | locus YKL067W, strain YNK1, hits give low values 0.864 | locus YKL101W, strain HSL1, hits give low values 0.886 | locus YKL193C, strain SDS22, hits give low values 0.932 | locus YKL203C, strain TOR2, hits give low values 0.852 | locus YLR113W, strain HOG1, hits give low values 0.964 | locus YLR133W, strain CKI1, hits give low values 0.863 | locus YLR403W, strain SFP1, hits give low values 0.717 | locus YML070W, strain DAK1, hits give low values 0.884 | locus YMR001C, strain CDC5, hits give low values 0.935 | locus YMR205C, strain PFK2 (second series), hits give low values 0.883 | locus YMR277W, strain FCP1, hits give low values 0.914 | locus YNL006W, strain LST8, hits give low values 0.949 | locus YNL020C, strain ARK1, hits give low values 0.846 | locus YNL161W, strain CBK1, hits give low values 0.925 | locus YNL183C, strain NPR1, hits give low values 0.883 | locus YNL207W, strain RIO2, hits give low values 0.931 | locus YNL222W, strain SSU72, hits give low values 0.925 | locus YNL307C, strain MCK1 (second series), hits give low values 0.754 | locus YOL078W, strain AVO1, hits give low values 0.92 | locus YOL136C, strain PFK27, hits give low values 0.837 | locus YOR061W, strain CKA2, hits give low values 0.829 | locus YOR119C, strain RIO1, hits give low values 0.823 | locus YOR231W, strain MKK1, hits give low values 0.739 | locus YOR329C, strain SCD5, hits give low values 0.943 | locus YPL031C, strain PHO85, hits give low values 0.776 | locus YPL153C, strain RAD53, hits give low values 0.789 | locus YPL204W, strain HRR25, hits give low values 0.774 | locus YPL209C, strain IPL1, hits give low values 0.945 | locus YPL256C, strain CLN2, hits give low values 1.05 | locus YPR025C, strain CCL1, hits give low values 0.95 | locus YPR106W, strain ISR1, hits give low values 0.945 | locus YPR111W, strain DBF20, hits give low values 0.968 | strain NNK1, hits give low values 0.969 | strain TSCII, hits give low values 0.914

Reference: PubChem BioAssay AID1159580 (chemical genetic matrix, 2015)
